Hits are enriched below; roughly 2.2% of the tested compounds scored in any of these assays.
NOD2 RIPK2 PPI: NOD2-RIPK2 protein interaction inhibition | CHO BLA complementation NOD2-RIPK2, CCF4 ratio | inhibition, % at 4.98 µM | hit rate 0.38% among 360,000; in the data active = inhibition above about 21%;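 note: 0% = vehicle only and 100% = reference blocker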
GRK2 aptamer HTS: human GRK2 inhibition via aptamer displacement; inhibition of aptamer binding, % at 10 µM; bead flow cytometry, FAM-aptamer displacement from GRK2; hit rate 0.59% among 330,000; AID 488847;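 active = inhibition of aptamer binding above 40%, roughly 3 SD of noise, on plates passing a quality check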;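 note: median bead fluorescence of bound FAM aptamer so fluorescent compounds give negative values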
TMEM16A inh: inhibitors of mouse TMEM16A calcium-activated chloride channel | Q8BHY3 | HEK293 TMEM16A/YFP iodide influx fluorescence, ionomycin | normalized B-score (activity score, 25-100; higher = stronger inhibition) at 10 µM | hit rate 1.2% among 310,000 | AID 588511;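 active = ratio plate-corrected score three or more library SD toward inhibition, starting fluorescence score within five deviations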;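 note: score derived from kinetic fluorescence span divided by baseline fluorescence per well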
TLR9-MyD88 block: inhibitors of human TLR9-MyD88 binding | Q9NR96+Q99836 | CHO BLA complementation TLR9-MyD88, CCF4 FRET ratio | inhibition, % at 4.98 µM | hit rate 0.21% among 340,000 | AID 504734;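 active = inhibition above the mean over all tested compounds plus 3 SD, cut at about 21% in these data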;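 note: 0% = DMSO only wells and 100% = clavulanate BLA inhibitor control wells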
TLR4 MyD88 comp: TLR4-MyD88 interaction inhibition in cells; O00206+Q99836; HeLa CL3-4 TLR4/MyD88 BLA complementation, FRET ratio; inhibition, % at 8.4 µM; hit rate 0.18% among 200,000; AID 861; in the data active = inhibition above about 25%;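 note: 0% = vehicle and 100% = reference inhibitor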
Target sequence (O00206 whole entry, looked up): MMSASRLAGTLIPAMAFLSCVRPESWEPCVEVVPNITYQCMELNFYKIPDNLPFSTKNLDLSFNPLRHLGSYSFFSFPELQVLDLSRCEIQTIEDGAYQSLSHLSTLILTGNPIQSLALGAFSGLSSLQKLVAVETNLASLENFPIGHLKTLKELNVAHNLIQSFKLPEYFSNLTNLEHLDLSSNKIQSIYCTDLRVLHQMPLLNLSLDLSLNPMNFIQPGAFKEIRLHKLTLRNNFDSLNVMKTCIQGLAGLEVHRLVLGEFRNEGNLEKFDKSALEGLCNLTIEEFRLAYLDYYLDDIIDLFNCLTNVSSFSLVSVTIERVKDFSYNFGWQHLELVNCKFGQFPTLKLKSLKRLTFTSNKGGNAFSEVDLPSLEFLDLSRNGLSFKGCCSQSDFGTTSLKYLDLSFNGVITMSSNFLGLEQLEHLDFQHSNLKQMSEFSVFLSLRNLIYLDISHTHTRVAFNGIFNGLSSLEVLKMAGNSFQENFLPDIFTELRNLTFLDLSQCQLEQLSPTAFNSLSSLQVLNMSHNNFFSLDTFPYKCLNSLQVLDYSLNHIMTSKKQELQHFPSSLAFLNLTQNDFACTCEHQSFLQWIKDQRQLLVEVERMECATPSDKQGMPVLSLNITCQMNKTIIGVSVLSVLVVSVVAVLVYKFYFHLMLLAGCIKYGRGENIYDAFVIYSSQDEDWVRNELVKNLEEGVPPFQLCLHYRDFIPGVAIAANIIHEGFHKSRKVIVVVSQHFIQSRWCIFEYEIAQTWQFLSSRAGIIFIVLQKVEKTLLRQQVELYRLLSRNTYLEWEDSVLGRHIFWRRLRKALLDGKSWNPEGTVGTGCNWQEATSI
Target sequence (Q99836 whole entry, looked up): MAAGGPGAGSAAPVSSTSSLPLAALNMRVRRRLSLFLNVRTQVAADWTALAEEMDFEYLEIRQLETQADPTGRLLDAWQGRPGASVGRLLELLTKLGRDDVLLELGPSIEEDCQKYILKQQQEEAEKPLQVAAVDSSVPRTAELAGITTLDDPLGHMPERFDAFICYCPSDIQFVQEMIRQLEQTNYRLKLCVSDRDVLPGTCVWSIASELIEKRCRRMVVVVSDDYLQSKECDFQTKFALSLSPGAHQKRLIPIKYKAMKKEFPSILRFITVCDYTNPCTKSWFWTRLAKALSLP
ANO1 activ: mouse TMEM16A channel activation, primary screen. HEK293 TMEM16A/YFP-H148Q/I152L, iodide quench fluorescence; active compounds read low. B-score at 10 µM. hit rate 0.3% among 340,000;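 active = fluorescence-ratio B-score plate-corrected deviation score at least 3 library SD below zero, with starting fluorescence score within 5 deviations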;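 note: channel opened by trigger with iodide after compound preincubation; score built on the fluorescence ratio of max minus min over baseline; more negative score means more quench and so TMEM16A activation or potentiation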
TMEM16A reconf: re-confirmation of mouse TMEM16A chloride channel inhibitors; shares compounds with TMEM16A inh; HEK293 TMEM16A/YFP-H148Q, iodide quench fluorescence; ionomycin added to raise cell calcium; inhibition, % at 10 µM; hit rate 39% among 2,300; AID 652189;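 active = mean duplicate percent inhibition, scaled so buffer wells are 0 and the reference blocker 100, over three buffer SD above buffer mean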
TMEM16A Ca cntr: counter-screen for TMEM16A inhibitors: effect on calcium mobilization; shares compounds with TMEM16A inh; TMEM16A/YFP HEK293, Fluo4 calcium mobilization; calcium response (% of ionomycin), % at 10 µM; hit rate 2% among 2,300; AID 652231;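 active = duplicate-averaged calcium signal over 20% of the ionomycin maximum, relative to buffer baseline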;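 note: each well's signal is peak minus trough fluorescence divided by its pre-addition baseline; 0% = buffer wells and 100% = ionomycin wells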
Parental YFP cnt: acts in parental YFP-HEK293 cells lacking TMEM16A, counter-screen | shares compounds with TMEM16A inh | iodide YFP quench, ionomycin | YFP ratio F(max-min)/F0 at 10 µM | 2,300 tested, under 10 active;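 active = yellow fluorescent protein signal ratio exceeding the buffer control mean by over 5 SD of those controls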;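 note: ratio is mean of duplicate wells from kinetic YFP trace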
ClC-1 inh: blocks the rat ClC-1 voltage-dependent chloride channel; ratio percent, % at 10 µM; AID 652236; CHO ClC-1-YFP, iodide influx fluorescence quench; iodide control reads 0, buffer control 100; shares compounds with TMEM16A inh; 2,300 tested, under 10 active;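 active = duplicate-mean ratio percent above the mean of iodide-only control wells, which defines zero, plus 5 of their SD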;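 note: higher percent means stronger block of ClC-1 iodide influx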
Active calls of the source: *; i = inactive; . = no result shown.

SMILES	NOD2 RIPK2 PPI	GRK2 aptamer HTS	TMEM16A inh	TLR9-MyD88 block	TLR4 MyD88 comp	ANO1 activ	TMEM16A reconf	TMEM16A Ca cntr	Parental YFP cnt	ClC-1 inh
Cc1cc(-c2ccc([N+](=O)[O-])cc2)cc(C)n1	1	.	.	1	.	i	.	.	.	.
CC(NC(=O)c1cccnc1Sc1ccccc1)c1ccc(S(N)(=O)=O)cc1 (centres undefined)	4	3	i	0	.	i	.	.	.	.
O=[N+]([O-])c1cccc(N=Nc2ccc(O)cc2O)c1	-10	.	.	3	.	i	.	.	.	.
CCc1ccc(OS(=O)(=O)c2cn(C)c(=O)n(C)c2=O)cc1	-4	2	i	0	13	i	.	.	.	.
Cc1cc(C)nc(NCC(O)CNc2ccccc2Cl)n1 (centres undefined)	-6	1	25*	14	2	i	36%*	i	-1.2	-14
CC(=O)Nc1ccc(C=NNC(=O)CCCC(=O)NN=Cc2ccc(NC(C)=O)cc2)cc1	-2	.	.	7	.	i	.	.	.	.
CCC(CC)C(=O)NCCCN1CCOCC1	-6	0	i	1	-10	i	.	.	.	.
O=C(CNCc1ccccc1Cl)Nc1ccccc1N1CCCCC1	-3	0	25*	-7	-5	i	i	i	-1.1	-8
O=C(Nc1ccc(Cl)cc1)NC1CCCCC1Cc1ccco1 (centres undefined)	-10	2	100*	-2	5	i	42%*	i	-1.3	-12
CC1(C)C[C@H]2C3=CCC4[C@@]5(C)CC[C@H](O)[C@](C)(CO)C5CC[C@@]4(C)[C@]3(C)C[C@H]3O[C@@H]1[C@H](O)[C@]32CO (some centres undefined)	0	24	.	-7	.	i	.	.	.	.
O=C(NCCCSc1ccccc1)c1cc(Br)ccc1O	3	1	100*	4	.	i	52%*	i	-1.3	-24
Cc1nn(-c2ccccc2)c(Cl)c1C(=O)Nc1nnc(C2CCCC2)s1	-2	0	25*	-1	-6	i	i	i	-1.1	-16
COc1ccccc1N1CCN(Cc2ccco2)CC1	-7	0	25*	0	11	i	i	i	-1	-4
COc1cccc(C(=O)N(C)c2nnc(-c3ccncc3)s2)c1	-1	1	i	-6	-22	i	.	.	.	.
N#Cc1c(-c2ccccc2)nc(SCc2ccc(Cl)cc2)[nH]c1=O	2	24	100*	-5	.	i	i	i	-1.2	-18
COc1cc(/C=C(\C#N)c2nc3ccccc3s2)ccc1OCC(=O)Nc1ccccc1	-8	0	i	7	-6	i	.	.	.	.
CCOC(=O)c1c(C)[nH]c(C(=O)C(C)Sc2ccc(Cl)cc2)c1C (centres undefined)	2	1	25*	3	-11	i	32%*	i	-1	-20
CC(=O)c1cc(C#N)c(N2CCOCC2)nc1C	9	2	i	0	-3	i	.	.	.	.
Cc1ccc(NC(=O)Cc2ccc(Cl)c(Cl)c2)cc1S(=O)(=O)N(C)C	10	2	25*	-1	-11	i	16%*	i	-0.93	-2
CCCc1nc2c(sc3nc4c(cc32)COC(C)(C)C4)c(=O)n1Cc1ccco1	-8	0	25*	2	-7	i	47%*	i	-1.1	-13
O=C(Nc1ccc(F)cc1F)c1csc(-c2ccncc2)n1	-1	2	i	-4	-2	i	.	.	.	.
COc1ccc(NC(=O)CCN2C(=O)C3CC=C(Cl)CC3C2=O)cc1 (centres undefined)	-6	1	i	-9	-3	i	.	.	.	.

Screens deposited in PubChem by several laboratories.
